Data from paper PMC7862700, “An all-to-all approach to the identification of sequence-specific readers for epigenetic DNA modifications on cytosine”.

Key:
Assay in all cases: DAPPL (digital affinity profiling via proximity ligation, sequencing); 10 mM Tris-HCl pH 7.5, 50 mM NaCl, 1 mM DTT, 4% glycerol, room temperature, 30 min; GST-TFs on glutathione beads, 16-mer random dsDNA library, 0.1% formaldehyde crosslink after washing; high values mean tight binding
FLI1 = molecular target: T1, FLI1 (Homo sapiens, UniProt Q01543 1-452); settings: protein: recombinant; tags: N-terminal GST; dsDNA, one strand shown
T1 sequence: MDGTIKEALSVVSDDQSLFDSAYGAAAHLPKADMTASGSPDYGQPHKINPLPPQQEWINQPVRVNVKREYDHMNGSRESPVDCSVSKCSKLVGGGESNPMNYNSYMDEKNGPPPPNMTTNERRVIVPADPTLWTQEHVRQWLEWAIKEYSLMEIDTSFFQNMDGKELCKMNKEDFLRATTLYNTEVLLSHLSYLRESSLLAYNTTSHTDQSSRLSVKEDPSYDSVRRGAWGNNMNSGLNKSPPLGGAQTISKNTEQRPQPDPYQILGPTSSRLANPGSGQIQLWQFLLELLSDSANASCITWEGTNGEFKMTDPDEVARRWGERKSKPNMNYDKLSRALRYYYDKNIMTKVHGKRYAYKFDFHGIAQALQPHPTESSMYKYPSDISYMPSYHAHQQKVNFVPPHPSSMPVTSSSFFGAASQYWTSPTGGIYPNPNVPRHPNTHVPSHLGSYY
Outline: (§1)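 In yeast, human transcription factors were expressed with a GST fusion, then pulled down on glutathione beads and given DNA barcodes. Pooled with a tag-only sample, they were exposed to 200 nmole of a 16-mer random double-stranded DNA library (Tris/NaCl/DTT/glycerol buffer, room temperature, 30 min), washed, crosslinked with 0.1% formaldehyde, proximity-ligated using BsaI/T4 ligase for 1 h at 37 °C, PCR-amplified and read on an Illumina NextSeq500. Each hexamer's frequency of reads for a factor, divided by the matching frequency for the tag-only sample, gives the binding signal.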

ELK1 = molecular target: T2, ELK1 (Homo sapiens, UniProt P19419 1-428); settings: protein: recombinant; tags: N-terminal GST; dsDNA, one strand shown
T2 sequence: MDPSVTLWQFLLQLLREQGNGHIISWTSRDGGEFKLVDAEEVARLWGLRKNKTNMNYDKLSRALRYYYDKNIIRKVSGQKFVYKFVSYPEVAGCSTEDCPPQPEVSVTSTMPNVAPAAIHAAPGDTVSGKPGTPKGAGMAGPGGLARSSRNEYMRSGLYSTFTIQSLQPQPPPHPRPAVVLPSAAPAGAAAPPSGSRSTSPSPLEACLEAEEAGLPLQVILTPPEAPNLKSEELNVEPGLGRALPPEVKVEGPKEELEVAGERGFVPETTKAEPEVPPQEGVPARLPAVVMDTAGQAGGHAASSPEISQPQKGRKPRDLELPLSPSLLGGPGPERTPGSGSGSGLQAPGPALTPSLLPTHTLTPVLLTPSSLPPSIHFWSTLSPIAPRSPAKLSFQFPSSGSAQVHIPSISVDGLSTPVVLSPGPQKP
Outline: as §1

GABPA = molecular target: T3, GABPA (Homo sapiens, UniProt Q06546 1-454); settings: protein: recombinant; tags: N-terminal GST; dsDNA, one strand shown
T3 sequence: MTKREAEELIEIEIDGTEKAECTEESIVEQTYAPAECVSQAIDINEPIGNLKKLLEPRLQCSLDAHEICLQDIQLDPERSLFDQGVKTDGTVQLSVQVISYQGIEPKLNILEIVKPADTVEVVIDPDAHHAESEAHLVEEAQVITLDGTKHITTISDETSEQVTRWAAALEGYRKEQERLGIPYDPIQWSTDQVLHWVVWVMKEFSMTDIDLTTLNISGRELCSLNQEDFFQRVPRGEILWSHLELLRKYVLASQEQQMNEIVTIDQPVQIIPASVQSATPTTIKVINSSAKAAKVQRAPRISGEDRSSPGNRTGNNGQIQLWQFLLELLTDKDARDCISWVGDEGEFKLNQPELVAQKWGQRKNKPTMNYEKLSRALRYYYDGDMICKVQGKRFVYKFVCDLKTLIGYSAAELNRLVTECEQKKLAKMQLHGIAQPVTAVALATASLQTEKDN
Outline: as §1

ERG = molecular target: T4, ERG (Homo sapiens, UniProt P11308 1-479); settings: protein: recombinant; tags: N-terminal GST; dsDNA, one strand shown
T4 sequence: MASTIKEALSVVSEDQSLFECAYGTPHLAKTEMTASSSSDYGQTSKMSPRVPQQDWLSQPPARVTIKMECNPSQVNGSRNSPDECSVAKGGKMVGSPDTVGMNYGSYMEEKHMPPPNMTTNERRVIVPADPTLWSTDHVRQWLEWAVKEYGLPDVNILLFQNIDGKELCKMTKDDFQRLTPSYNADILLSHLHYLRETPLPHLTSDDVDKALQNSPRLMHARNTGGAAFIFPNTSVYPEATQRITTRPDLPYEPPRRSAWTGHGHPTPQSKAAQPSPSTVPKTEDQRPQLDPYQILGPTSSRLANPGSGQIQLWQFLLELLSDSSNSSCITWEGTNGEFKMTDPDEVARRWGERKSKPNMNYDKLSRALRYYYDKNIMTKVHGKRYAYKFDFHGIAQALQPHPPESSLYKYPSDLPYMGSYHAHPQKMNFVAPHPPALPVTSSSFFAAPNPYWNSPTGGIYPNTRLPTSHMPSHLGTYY
Outline: as §1

ELF1 = ELF1 (Homo sapiens, UniProt P32519 1-619); settings: protein: recombinant; tags: N-terminal GST; dsDNA, one strand shown
Chain of ELF1 (P32519 whole entry): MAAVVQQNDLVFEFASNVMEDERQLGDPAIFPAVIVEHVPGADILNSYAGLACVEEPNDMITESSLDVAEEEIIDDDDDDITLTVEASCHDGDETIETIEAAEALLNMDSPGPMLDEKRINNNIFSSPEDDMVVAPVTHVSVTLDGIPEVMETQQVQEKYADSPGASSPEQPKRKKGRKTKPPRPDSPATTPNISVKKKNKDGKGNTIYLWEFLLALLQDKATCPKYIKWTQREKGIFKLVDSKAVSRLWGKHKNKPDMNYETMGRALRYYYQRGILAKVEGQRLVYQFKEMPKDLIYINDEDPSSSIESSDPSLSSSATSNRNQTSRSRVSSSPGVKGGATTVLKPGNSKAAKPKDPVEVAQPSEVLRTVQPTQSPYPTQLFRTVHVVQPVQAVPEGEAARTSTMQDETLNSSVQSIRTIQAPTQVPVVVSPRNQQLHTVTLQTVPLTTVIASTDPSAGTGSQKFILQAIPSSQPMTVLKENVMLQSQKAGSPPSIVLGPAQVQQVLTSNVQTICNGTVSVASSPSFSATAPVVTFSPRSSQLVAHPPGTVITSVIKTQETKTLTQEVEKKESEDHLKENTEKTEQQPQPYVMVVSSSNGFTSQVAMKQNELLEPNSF
Outline: as §1

EHF = molecular target: T5, EHF (Homo sapiens, UniProt Q9NZC4 1-300); settings: protein: recombinant; tags: N-terminal GST; dsDNA, one strand shown
T5 sequence: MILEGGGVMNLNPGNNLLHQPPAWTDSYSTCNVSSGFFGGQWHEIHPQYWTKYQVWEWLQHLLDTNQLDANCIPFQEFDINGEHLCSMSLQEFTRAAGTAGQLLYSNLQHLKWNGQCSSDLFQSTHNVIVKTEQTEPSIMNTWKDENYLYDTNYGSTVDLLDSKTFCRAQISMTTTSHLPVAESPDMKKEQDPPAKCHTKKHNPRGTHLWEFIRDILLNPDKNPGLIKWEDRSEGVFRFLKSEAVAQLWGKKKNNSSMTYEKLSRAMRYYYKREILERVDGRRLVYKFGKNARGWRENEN
Outline: as §1

SPI1 = SPI1 (Homo sapiens, UniProt P17947 1-270); settings: protein: recombinant; tags: N-terminal GST; dsDNA, one strand shown
Outline: as §1

SPIB = SPIB (Homo sapiens, UniProt Q01892 1-262); settings: protein: recombinant; tags: N-terminal GST; dsDNA, one strand shown
Chain of SPIB (Q01892 whole entry): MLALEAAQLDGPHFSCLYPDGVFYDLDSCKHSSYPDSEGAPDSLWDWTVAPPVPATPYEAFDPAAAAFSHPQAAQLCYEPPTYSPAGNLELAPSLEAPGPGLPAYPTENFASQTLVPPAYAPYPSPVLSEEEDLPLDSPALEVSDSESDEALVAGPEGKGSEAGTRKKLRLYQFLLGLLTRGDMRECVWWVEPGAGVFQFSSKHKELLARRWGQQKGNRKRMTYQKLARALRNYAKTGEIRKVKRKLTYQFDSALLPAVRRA
Outline: as §1

ELK3 = molecular target: T6, ELK3 (Homo sapiens, UniProt P41970 1-407); settings: protein: recombinant; tags: N-terminal GST; dsDNA, one strand shown
T6 sequence: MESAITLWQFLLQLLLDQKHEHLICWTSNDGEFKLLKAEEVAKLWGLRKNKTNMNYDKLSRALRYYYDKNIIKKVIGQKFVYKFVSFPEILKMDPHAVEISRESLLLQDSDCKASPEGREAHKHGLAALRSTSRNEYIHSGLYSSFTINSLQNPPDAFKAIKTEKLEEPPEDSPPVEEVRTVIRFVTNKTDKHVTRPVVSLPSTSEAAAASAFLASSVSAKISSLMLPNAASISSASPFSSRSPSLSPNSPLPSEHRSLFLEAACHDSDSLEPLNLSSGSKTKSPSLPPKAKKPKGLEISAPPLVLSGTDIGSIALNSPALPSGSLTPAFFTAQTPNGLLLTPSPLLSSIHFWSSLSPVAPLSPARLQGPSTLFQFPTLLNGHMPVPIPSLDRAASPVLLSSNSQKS
Outline: as §1

FEV = molecular target: T7, FEV (Homo sapiens, UniProt Q99581 1-238); settings: protein: recombinant; tags: N-terminal GST; dsDNA, one strand shown
T7 sequence: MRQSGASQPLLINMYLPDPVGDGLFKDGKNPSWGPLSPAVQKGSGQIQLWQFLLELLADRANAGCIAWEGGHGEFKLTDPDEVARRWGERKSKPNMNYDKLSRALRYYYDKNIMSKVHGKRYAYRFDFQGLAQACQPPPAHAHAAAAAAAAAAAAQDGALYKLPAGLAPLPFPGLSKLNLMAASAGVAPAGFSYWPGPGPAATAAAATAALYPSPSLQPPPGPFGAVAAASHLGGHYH
Outline: as §1

ETV5 = ETV5 (Homo sapiens, UniProt P41161 1-510); settings: protein: recombinant; tags: N-terminal GST; dsDNA, one strand shown
Chain of ETV5 (P41161 whole entry): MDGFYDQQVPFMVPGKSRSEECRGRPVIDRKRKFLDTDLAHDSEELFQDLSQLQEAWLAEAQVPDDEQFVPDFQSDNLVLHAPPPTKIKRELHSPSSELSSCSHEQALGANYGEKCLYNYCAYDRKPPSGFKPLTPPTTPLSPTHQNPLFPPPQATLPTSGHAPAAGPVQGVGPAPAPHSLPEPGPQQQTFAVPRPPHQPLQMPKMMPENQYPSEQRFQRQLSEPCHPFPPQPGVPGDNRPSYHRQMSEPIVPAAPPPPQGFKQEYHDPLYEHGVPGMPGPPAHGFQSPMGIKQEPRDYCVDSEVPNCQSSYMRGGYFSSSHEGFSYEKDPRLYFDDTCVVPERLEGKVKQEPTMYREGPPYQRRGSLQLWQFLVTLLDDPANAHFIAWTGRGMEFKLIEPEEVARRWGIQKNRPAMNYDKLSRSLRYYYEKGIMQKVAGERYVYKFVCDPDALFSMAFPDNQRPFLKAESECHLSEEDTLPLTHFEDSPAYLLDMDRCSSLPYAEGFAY
Outline: as §1

HSF1 = HSF1 (Homo sapiens, UniProt Q00613 1-529); settings: protein: recombinant; tags: N-terminal GST; chain copies: 3; dsDNA, one strand shown
Chain of HSF1 (Q00613 whole entry): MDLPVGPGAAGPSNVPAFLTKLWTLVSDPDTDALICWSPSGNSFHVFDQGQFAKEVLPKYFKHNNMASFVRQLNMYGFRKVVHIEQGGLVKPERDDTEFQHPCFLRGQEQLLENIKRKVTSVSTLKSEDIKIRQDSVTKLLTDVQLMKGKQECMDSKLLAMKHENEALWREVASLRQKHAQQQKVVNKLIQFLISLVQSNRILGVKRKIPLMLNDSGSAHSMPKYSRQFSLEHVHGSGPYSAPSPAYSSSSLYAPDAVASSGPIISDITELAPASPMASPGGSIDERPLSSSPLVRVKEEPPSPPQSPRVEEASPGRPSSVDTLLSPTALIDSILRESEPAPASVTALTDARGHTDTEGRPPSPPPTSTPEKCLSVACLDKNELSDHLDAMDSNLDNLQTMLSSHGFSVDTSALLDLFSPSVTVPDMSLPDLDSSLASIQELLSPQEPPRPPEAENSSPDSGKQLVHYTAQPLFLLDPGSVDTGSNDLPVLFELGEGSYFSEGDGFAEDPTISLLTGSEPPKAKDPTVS
Outline: as §1

SPIC = molecular target: T8, SPIC (Homo sapiens, UniProt Q8N5J4 1-248); settings: protein: recombinant; tags: N-terminal GST; dsDNA, one strand shown
T8 sequence: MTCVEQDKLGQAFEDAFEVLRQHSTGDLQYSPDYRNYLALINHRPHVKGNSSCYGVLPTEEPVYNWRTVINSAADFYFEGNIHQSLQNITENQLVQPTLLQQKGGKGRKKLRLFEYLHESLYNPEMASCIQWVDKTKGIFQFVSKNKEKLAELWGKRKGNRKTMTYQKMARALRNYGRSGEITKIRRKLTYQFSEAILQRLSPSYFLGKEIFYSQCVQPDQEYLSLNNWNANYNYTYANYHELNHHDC
Outline: as §1

ELF4 = ELF4 (Homo sapiens, UniProt Q99607 1-663); settings: protein: recombinant; tags: N-terminal GST; dsDNA, one strand shown
Chain of ELF4 (Q99607 whole entry): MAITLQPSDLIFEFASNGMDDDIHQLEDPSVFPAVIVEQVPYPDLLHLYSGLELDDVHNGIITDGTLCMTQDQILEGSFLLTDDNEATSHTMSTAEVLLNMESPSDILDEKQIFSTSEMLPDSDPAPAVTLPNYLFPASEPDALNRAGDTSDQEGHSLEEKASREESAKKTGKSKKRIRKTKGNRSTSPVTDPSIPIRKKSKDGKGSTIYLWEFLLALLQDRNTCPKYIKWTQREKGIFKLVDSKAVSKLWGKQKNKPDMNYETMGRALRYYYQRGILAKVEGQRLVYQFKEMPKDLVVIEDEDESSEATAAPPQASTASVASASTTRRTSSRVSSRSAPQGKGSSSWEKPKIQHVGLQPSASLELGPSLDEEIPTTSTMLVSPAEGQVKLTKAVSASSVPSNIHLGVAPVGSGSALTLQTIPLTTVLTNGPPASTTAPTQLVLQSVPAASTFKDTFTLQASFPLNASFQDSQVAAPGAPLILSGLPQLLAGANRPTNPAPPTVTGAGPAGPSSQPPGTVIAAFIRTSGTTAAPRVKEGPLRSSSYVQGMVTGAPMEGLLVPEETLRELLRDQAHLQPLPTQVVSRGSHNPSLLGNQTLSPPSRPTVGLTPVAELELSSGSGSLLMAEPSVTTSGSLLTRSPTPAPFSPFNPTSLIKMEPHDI
Outline: as §1

ELK4 = molecular target: T9, ELK4 (Homo sapiens, UniProt P28324-2 1-405); settings: protein: recombinant; tags: N-terminal GST; dsDNA, one strand shown
T9 sequence: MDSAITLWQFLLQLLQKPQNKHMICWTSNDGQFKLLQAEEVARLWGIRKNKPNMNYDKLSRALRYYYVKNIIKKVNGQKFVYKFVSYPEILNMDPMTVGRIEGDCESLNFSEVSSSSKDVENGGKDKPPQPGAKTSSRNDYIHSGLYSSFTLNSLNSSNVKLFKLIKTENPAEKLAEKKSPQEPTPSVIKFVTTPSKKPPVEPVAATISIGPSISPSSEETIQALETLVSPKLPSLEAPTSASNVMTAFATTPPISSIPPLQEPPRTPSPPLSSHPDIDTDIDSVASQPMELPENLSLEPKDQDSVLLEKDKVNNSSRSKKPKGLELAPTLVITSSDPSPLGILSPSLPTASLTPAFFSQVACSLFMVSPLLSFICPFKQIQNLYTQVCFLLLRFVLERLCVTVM
Outline: as §1

ETV2 = molecular target: T10, ETV2 (Homo sapiens, UniProt O00321 1-342); settings: protein: recombinant; tags: N-terminal GST; dsDNA, one strand shown
T10 sequence: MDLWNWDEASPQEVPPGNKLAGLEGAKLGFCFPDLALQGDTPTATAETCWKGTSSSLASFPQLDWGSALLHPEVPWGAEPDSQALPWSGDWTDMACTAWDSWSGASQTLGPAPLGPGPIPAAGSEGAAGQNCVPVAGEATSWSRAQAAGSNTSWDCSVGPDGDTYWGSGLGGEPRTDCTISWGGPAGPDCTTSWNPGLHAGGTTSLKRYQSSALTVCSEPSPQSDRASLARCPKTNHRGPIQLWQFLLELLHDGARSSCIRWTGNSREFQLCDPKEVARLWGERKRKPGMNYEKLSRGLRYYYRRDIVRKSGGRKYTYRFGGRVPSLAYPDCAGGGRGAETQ
Outline: as §1

ELF3 = molecular target: T11, ELF3 (Homo sapiens, UniProt P78545 1-371); settings: protein: recombinant; tags: N-terminal GST; dsDNA, one strand shown
T11 sequence: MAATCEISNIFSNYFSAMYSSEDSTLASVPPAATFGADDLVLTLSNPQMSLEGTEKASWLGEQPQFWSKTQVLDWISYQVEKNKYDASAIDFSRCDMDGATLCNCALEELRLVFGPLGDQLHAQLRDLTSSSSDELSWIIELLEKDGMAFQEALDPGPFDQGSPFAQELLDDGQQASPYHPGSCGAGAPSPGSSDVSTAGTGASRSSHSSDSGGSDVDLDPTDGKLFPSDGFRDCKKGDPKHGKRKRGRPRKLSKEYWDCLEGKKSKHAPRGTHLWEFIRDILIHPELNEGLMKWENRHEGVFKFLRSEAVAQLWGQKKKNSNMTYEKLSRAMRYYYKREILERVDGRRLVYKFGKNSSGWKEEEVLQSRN
Outline: as §1

CRX = CRX (Homo sapiens, UniProt O43186 1-299); settings: protein: recombinant; tags: N-terminal GST; dsDNA, one strand shown
Chain of CRX (O43186 whole entry): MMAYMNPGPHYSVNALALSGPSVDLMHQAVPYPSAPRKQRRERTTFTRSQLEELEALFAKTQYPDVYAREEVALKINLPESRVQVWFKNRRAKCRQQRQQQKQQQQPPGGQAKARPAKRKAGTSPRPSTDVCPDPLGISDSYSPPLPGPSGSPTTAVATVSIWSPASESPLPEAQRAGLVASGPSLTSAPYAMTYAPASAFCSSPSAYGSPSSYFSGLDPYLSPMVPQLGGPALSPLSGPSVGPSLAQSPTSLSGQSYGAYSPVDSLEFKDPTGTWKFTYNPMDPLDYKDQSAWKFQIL
Outline: as §1

ETV1 = ETV1 (Homo sapiens, UniProt P50549 1-477); settings: protein: recombinant; tags: N-terminal GST; dsDNA, one strand shown
Chain of ETV1 (P50549 whole entry): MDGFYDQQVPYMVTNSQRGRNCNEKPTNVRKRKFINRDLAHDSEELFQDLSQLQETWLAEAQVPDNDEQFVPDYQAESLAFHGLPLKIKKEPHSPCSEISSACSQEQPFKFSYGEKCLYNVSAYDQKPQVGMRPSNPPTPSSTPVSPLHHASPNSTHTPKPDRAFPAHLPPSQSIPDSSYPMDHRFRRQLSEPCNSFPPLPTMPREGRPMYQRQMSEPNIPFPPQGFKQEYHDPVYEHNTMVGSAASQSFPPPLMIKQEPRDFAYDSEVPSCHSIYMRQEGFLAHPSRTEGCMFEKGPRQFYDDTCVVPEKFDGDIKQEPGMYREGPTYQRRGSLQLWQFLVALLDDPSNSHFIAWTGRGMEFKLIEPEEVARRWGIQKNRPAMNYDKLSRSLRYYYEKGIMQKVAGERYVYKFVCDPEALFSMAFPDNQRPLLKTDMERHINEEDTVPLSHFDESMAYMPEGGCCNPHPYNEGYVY
Outline: as §1

## GCTTCT
FLI1
  binding signal: 1.41 fold enrichment (6-mer frequency, TF over GST control)
ELK1
  binding signal: 1.49 fold enrichment (6-mer frequency, TF over GST control)
GABPA
  binding signal: 1.53 fold enrichment (6-mer frequency, TF over GST control)
ERG
  binding signal: 1.44 fold enrichment (6-mer frequency, TF over GST control)
ELF1
  binding signal: 1.59 fold enrichment (6-mer frequency, TF over GST control)
EHF
  binding signal: 1.52 fold enrichment (6-mer frequency, TF over GST control)
SPI1
  binding signal: 1.43 fold enrichment (6-mer frequency, TF over GST control)
SPIB
  binding signal: 1.51 fold enrichment (6-mer frequency, TF over GST control)
ELK3
  binding signal: 1.61 fold enrichment (6-mer frequency, TF over GST control)
FEV
  binding signal: 1.41 fold enrichment (6-mer frequency, TF over GST control)
ETV5
  binding signal: 1.57 fold enrichment (6-mer frequency, TF over GST control)
HSF1
  binding signal: 2.32 fold enrichment (6-mer frequency, TF over GST control)
SPIC
  binding signal: 1.48 fold enrichment (6-mer frequency, TF over GST control)
ELF4
  binding signal: 1.6 fold enrichment (6-mer frequency, TF over GST control)
ELK4
  binding signal: 1.4 fold enrichment (6-mer frequency, TF over GST control)
ETV2
  binding signal: 1.46 fold enrichment (6-mer frequency, TF over GST control)
ELF3
  binding signal: 1.25 fold enrichment (6-mer frequency, TF over GST control)
CRX
  binding signal: 1.81 fold enrichment (6-mer frequency, TF over GST control)
ETV1
  binding signal: 1.42 fold enrichment (6-mer frequency, TF over GST control)
